B2AR arrestin: qHTS assay of beta-arrestin-biased ligands of beta2-adrenergic receptor; Beta-2 adrenergic receptor (Homo sapiens), P07550; beta-arrestin recruitment to beta2AR, cell-based reporter; Potency, µM (series often up to 46.1 µM), without a hit: at the highest dose activation, usual class: activators; hit rate 0.02% among 330,000;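 also: potency is read from the fitted curve at half-maximal effect; 0% = DMSO controls and full agonism = EC100 isoproterenol or metaproterenol; nearly all actives have a fitted effect of over 65% in size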
Target sequence (P07550 whole entry, looked up): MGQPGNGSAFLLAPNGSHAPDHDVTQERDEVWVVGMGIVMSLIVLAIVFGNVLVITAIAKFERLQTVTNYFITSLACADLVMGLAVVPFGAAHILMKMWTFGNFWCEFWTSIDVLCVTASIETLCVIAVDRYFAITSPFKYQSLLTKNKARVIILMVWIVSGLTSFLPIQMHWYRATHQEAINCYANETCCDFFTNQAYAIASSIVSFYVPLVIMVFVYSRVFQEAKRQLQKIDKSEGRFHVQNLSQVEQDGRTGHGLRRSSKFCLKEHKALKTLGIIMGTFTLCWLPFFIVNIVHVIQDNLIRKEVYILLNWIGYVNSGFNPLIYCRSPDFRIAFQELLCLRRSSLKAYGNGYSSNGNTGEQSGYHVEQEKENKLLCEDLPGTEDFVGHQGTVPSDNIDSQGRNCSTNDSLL
miR-21 reporter: qHTS Assay for Modulators of miRNAs and/orActivators of miR-21 | HeLa miR-21 FLuc reporter, luciferase, 48 h | Potency, µM (titrated, usually from 38.3 µM), for inactives: top-dose activity change, positive = activation, usual class: activators | 340,000 tested, under 10 active;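 also: % of control where 0% means no effect; miR-21 action dims this reporter so a rising signal means less miR-21 action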
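HeLa cells stably expressing CMV-driven firefly luciferase with a downstream miR-21 binding sequence, endogenously expressing miR-21, were treated with titrations (up to about 40uM final) for 48 hours at 37 degree Celsius. Luciferase luminescence was read after lysis.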
BCR signal inh: qHTS Assay to Find Inhibitors of Chronic Active B-Cell Receptor Signaling; ABC-DLBCL IkBa-CBG/CBR reporter, luminescence ratio, 4 h; Potency, µM (titrated, usually from 46.1 µM), without a hit: top-dose activity change, negative = inhibition, hits mostly inhibitors; hit rate 0.05% among 340,000; AID 493014, 2011; active = well fitted inhibition curve with a large enough effect in the signal ratio, with a control signal flat, not every such curve was filed as active; inconclusive = small, poorly fitted or top-dose-only effect, or effect the other way, or a change in a side signal; the % refers to the signal ratio;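 also: potency is read from the fitted curve at half-maximal effect; plate controls were basal doxycycline-induced cells for no effect and cells given 10 µM MG132 for full effect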
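TMD8 ABC-DLBCL cells carrying doxycycline-inducible green luciferase fused to IkappaBalpha plus unfused red luciferase were exposed to compounds (up to 46 uM) for 4 hrs at 37C. Activity came from the overlap-corrected green/red luminescence ratio.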
PINK1 modulator: A Quantitative High throughput Screen to Identify Chemical Modulators of PINK1 Expression; Potency, µM (top dose mostly 76.6 µM), inactives show top-dose activation (PINK1 increase), most hits filed as activators; PINK1 immunofluorescence, high-content cytometry, 24 h; hit rate 0.2% among 410,000; active = well fitted activation curve with a large enough effect; inconclusive = small, poorly fitted or top-dose-only effect; cell line not stated here; also: potency is read from the fitted curve at half-maximal effect; % of control where 0% means no effect; nearly all actives have a fitted effect of over 65% in size
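Compound titrations (5 concentrations, 24 h) on a stable cell line; DMSO and CCCP controls. Endpoint: fixed-cell PINK1 immunofluorescence with mitochondrial, cell and nuclear markers, scanned by microplate cytometer.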
PKM2 activator: qHTS Assay for Activators of Human Muscle isoform 2 Pyruvate Kinase. hit rate 0.34% among 260,000. purified PKM2, Kinase-Glo ATP luminescence, activation; response scale: 0% is enzyme alone, no compound. Potency, µM (doses to about 57.5 µM), inactives show top-dose activation, hits mostly activators; also: potency is read from the fitted curve at half-maximal effect; % is scaled to controls: 0 for no effect and ±100 for the full control effect; nearly all actives have a fitted effect of over 55% in size
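ATP formation by purified human PK-M2, quantified via coupled luciferase luminescence after 1 h at room temperature with 0.1 mM ADP and 0.5 mM PEP final.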
Pin1 inhibitor: qHTS Assay to Find Inhibitors of Pin1; Peptidyl-prolyl cis-trans isomerase NIMA-interacting 1 (Homo sapiens), Q13526; Pin1 FP peptide displacement, HiFluor488, 10 min; Potency, µM (titrated, usually from 115 µM), without a hit: at the highest dose activity, negative = inhibition, hits mostly inhibitors; hit rate 0.009% among 390,000; AID 504891, 2011; active = well fitted inhibition curve with a large enough effect in the polarisation, with a control signal flat, not every such curve was filed as active; inconclusive = small, poorly fitted or top-dose-only effect, or effect the other way, or a change in a side signal; inactive = no such curve, though single readings can be large or run the other way; the % refers to the polarisation; also: potency is read from the fitted curve at half-maximal effect; % is scaled to controls: 0 for no effect and ±100 for the full control effect
Target sequence (Q13526 whole entry, looked up): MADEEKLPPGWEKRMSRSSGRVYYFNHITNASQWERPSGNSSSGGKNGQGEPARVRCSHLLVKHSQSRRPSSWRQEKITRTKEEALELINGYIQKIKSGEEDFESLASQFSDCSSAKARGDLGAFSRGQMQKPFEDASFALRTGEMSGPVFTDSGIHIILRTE
* hit, by the source's call; u = inconclusive; x = no result shown; [ ] = dose if it differs, or a comment. This is a sample that favours compounds with a hit; in the whole collection about 0.46% have one here. Unless noted, calls follow the shape of the dose curve; as a rule, active = well fitted curve in the direction sought with a large enough effect; inconclusive = small, poorly fitted or top-dose-only effect, or another doubt; inactive = no such curve, though single readings can be large; an effect the other way counts as inactive or inconclusive.

SMILES	B2AR arrestin	miR-21 reporter	BCR signal inh	PINK1 modulator	PKM2 activator	Pin1 inhibitor
COc1ccc2c(c1)-c1nc(-n3ncc(C(=O)NC[C@@H]4CCCN5CCCC[C@H]45)c3C)ncc1CC2	x	x	x	0%	x	x
COc1ccc(NC(=O)/C=C/c2ccccc2)c([N+](=O)[O-])c1	-1%	-45%	u	11%	-2%	7%
O=C1C(Cl)=C(N2CCOCC2)C(=O)N1c1cccc(Cl)c1	0%	16%	u	3%	14µM*	1%
O=[N+]([O-])c1ccc(NNC(=S)Nc2ccc(F)cc2)cc1	-1%	15%	8%	14µM*	-35%	8%
COc1ccc(C(=O)/C=C/Nc2ccc([N+](=O)[O-])cc2C)cc1OC	0%	-16%	3%	28µM*	6%	u
CCCSc1nc(C)c(C(C)=O)cc1C#N	0%	-4%	18µM*	3%	-1%	-1%
CC(C)(C)c1ccc(S(=O)(=O)Nc2ccc3c(c2)COC3=O)cc1	0%	-30%	-2%	-2%	-3%	-4%
O=[N+]([O-])c1ccc(Nc2ccc(F)cc2)cc1	0%	-11%	u	0%	x	-2%
Cc1sc(C(C2C(=O)CC(C)(C)CC2=O)C2C(=O)CC(C)(C)CC2=O)cc1[N+](=O)[O-]	-1%	-1%	u	2%	18µM*	-13%
Cc1ccnn1CC(=O)N1CCOc2c(cc(-c3csc4ccccc34)cc2OC2CCOC2)C1 (configuration not stated)	x	x	x	3%	x	x
O=C1NC(=S)S/C1=C/c1ccc(N2CCOCC2)o1	0%	-18%	u	21%	-55%	u
COc1ccc(NC(=O)CSc2ncn(-c3ccccc3)n2)cc1Cl	0%	0%	-11%	-6%[38.3 µM]	14µM*	0%
O=C(CCCSc1ccccc1)Nc1nc(-c2ccco2)c(-c2ccco2)s1	12%	-1%	15%	11%	18µM*	20%
Cc1ncc2c(c1CNS(=O)(=O)c1cccs1)CCN(C(=O)/C=C/c1cc(F)cc(F)c1)C2	x	x	x	0%	x	x
Cc1cc(N2CCN(S(=O)(=O)c3ccc4ccccc4c3)CC2)n2ncnc2n1	0%	-20%	-16%	0%	18µM*	-3%
CCSc1nsc(NC(=O)Nc2cccc(F)c2)n1	0%	21%	u	u	-1%	u
COc1cc(/C=N\Nc2nc(-c3ccc(C)cc3)c(NC(C)=O)s2)ccc1O	0%	-8%	-1%	5%	18µM*	0%
Cc1ccc(-n2nnnc2SCn2nnc3ccccc3c2=O)c(C)c1	x	-9%	x	-1%[38.3 µM]	16µM*	-1%
O=C(NCc1ccccn1)c1c(O)c2cccc3c2n(c1=O)CC3	0%	-7%	u	-1%	8.9µM*	0%
O=S(=O)(c1ccc2c(c1)OCCO2)N1CCN(S(=O)(=O)c2cccc(Cl)c2F)CC1	x	x	x	x	x	20%
CCOC(=O)c1c(NC(=O)c2cc(=O)c3c(C)cc(C)cc3o2)sc(C)c1C	x	3%	x	1%	x	-4%
CCC(/C=C1\Sc2ccc(OC)cc2N1CCO)=C\c1sc2ccc(OC)cc2[n+]1CCO	-1%	23%	9%	14µM*	-55%	u
O=C(Nc1ccccc1)c1ccc2nc(-c3ccco3)c(-c3ccco3)nc2c1	1%	11%	11%	-5%[38.3 µM]	14%	u
O=C(CNc1ccc(C(F)(F)F)cc1)Nc1cccc(S(=O)(=O)N2CCCCC2)c1	x	x	x	45µM*	x	x
O=c1[nH]c(=O)n(Cc2ccco2)c2c1C(C(F)(F)F)(C(F)(F)F)N=C(c1ccc(F)cc1)N2	-1%	u	3%	13µM*	-1%	0%
SMILES	B2AR arrestin	miR-21 reporter	BCR signal inh	PINK1 modulator	PKM2 activator	Pin1 inhibitor
COc1ccc(-c2cc(CCCC(=O)NCCc3ccc(OC)cc3OC)no2)cc1	-1%	-2%	12%	11µM*	0%	-1%
CC(C)OC(=O)CN1C(=O)S/C(=C/c2ccc(N3CCCCC3)o2)C1=O	0%	4%	2%	x	18%	u
Cc1nc(C)c(C(=O)NCc2nc(-c3cccc(NC(=O)c4ccccn4)c3)oc2C)s1	x	x	x	-1%	x	x
Cc1cc(NCc2ccccn2)n2nc(C)c(-c3ccccc3)c2n1	-1%	26%	-11%	6%	0%	3%
CC(CCc1ccc(O)cc1)N1CCOc2c(O)cc(-c3nc4ccccc4s3)cc2C1 (configuration not stated)	x	x	x	2%	x	x
CSCCC(NS(=O)(=O)c1ccc(Cl)cc1)C(=O)OCc1c(Cl)cccc1Cl (configuration not stated)	-2%	1%	0%	40µM*	3%	1%
COc1ccc(C2=NC(C)(C)Cc3cc(OC)c(OC)cc32)cc1	-1%	-33%	-14%	-1%	x	-1%
CC(C)CC[n+]1ccccc1/C=C/c1ccc(N(C)C)cc1	-1%	u	u	32µM*	x	u
Nc1cccc(S(=O)(=O)N2CCN(S(=O)(=O)c3c(F)cccc3F)CC2)c1	x	x	x	x	x	-3%
O=C(CN1Cc2ccccc2OC(c2ccsc2)C1)NCC1OCCc2ccccc21 (configuration not stated)	x	x	x	-1%	x	x
COc1cc2c(cc1OC)C(SC)=NC(C)(C)C2	0%	-2%	16µM*	x	4%	0%
O=C(c1ccnc(-n2cnnn2)c1)N1CCOc2ccc(C(O)CCc3ccccc3)cc2C1 (configuration not stated)	x	x	x	1%	x	x
Cc1nonc1NC(=O)CSc1nc2c(C)cccc2cc1C#N	0%	-38%	u	45µM*	-8%	u
O=C(CCc1ccccc1)Nc1ncnc2c1C(c1ccccc1)c1c(ccc3ccccc13)O2 (configuration not stated)	x	x	x	x	x	50%
CCN(Cc1ccccc1)c1ccc(Br)cn1	x	x	x	x	x	-4%
Nc1cc(S(=O)(=O)N2CCN(S(=O)(=O)c3ccc4c(c3)OCCO4)CC2)ccn1	x	x	x	x	x	5%
CCCSc1nsc(NC(=O)Nc2ccc(F)cc2F)n1	0%	-18%	u	13µM*	0%	-3%
Cn1c(Cc2ccccc2)nnc1SCC(=O)N1CCN(c2ccccc2)CC1	0%	0%	0%	2%	13µM*	-4%
